Measured values: ChEMBL document CHEMBL1961873, “Compounds: GSK PKIS; Assays: Nanosyn kinase panel” (2012)

Experiments:
[1] = molecular target: Serine/threonine-protein kinase PAK 6 (Homo sapiens) (UniProt Q9NQU5); conditions: at 1 µM;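 note: values are mean percent inhibition of PAK6 kinase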
[2] = tested on: Tyrosine-protein kinase ABL1 (Homo sapiens), P00519 [E255K]; conditions: at 0.1 µM
[3] = tested on: Tyrosine-protein kinase ABL1 (Homo sapiens), P00519 [E255K]; conditions: at 1 µM
[4] = tested on: Tyrosine-protein kinase ABL1 (Homo sapiens), P00519 [H396P]; conditions: at 0.1 µM
[5] = tested on: Tyrosine-protein kinase ABL1 (Homo sapiens), P00519 [H396P]; conditions: at 1 µM
[6] = tested on: Tyrosine-protein kinase ABL1 (Homo sapiens), P00519 [M351T]; conditions: at 0.1 µM
[7] = tested on: Tyrosine-protein kinase ABL1 (Homo sapiens), P00519 [M351T]; conditions: at 1 µM
[8] = tested on: Tyrosine-protein kinase ABL1 (Homo sapiens), P00519 [Q252H]; conditions: at 0.1 µM
[9] = tested on: Tyrosine-protein kinase ABL1 (Homo sapiens), P00519 [Q252H]; conditions: at 1 µM
[10] = tested on: Tyrosine-protein kinase ABL1 (Homo sapiens), P00519 [T315I]; conditions: at 0.1 µM
[11] = tested on: Tyrosine-protein kinase ABL1 (Homo sapiens), P00519 [T315I]; conditions: at 1 µM
[12] = tested on: Tyrosine-protein kinase ABL1 (Homo sapiens), P00519 [Y253F]; conditions: at 0.1 µM
[13] = tested on: Tyrosine-protein kinase ABL1 (Homo sapiens), P00519 [Y253F]; conditions: at 1 µM
[14] = molecular target: Tyrosine-protein kinase ABL1 (Homo sapiens) (UniProt P00519); conditions: at 0.1 µM
[15] = molecular target: Tyrosine-protein kinase ABL1 (Homo sapiens) (UniProt P00519); conditions: at 1 µM
[16] = molecular target: ALK tyrosine kinase receptor (Homo sapiens) (UniProt Q9UM73); conditions: at 0.1 µM
[17] = molecular target: ALK tyrosine kinase receptor (Homo sapiens) (UniProt Q9UM73); conditions: at 1 µM
[18] = molecular target: Tyrosine-protein kinase ABL2 (Homo sapiens) (UniProt P42684); conditions: at 0.1 µM
[19] = molecular target: Tyrosine-protein kinase ABL2 (Homo sapiens) (UniProt P42684); conditions: at 1 µM
[20] = molecular target: Tyrosine-protein kinase receptor UFO (Homo sapiens) (UniProt P30530); conditions: at 0.1 µM;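 note: values are mean percent inhibition of AXL from the GSK PKIS screen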
Tyrosine-protein kinase receptor UFO (Homo sapiens), sequence (P30530 whole entry): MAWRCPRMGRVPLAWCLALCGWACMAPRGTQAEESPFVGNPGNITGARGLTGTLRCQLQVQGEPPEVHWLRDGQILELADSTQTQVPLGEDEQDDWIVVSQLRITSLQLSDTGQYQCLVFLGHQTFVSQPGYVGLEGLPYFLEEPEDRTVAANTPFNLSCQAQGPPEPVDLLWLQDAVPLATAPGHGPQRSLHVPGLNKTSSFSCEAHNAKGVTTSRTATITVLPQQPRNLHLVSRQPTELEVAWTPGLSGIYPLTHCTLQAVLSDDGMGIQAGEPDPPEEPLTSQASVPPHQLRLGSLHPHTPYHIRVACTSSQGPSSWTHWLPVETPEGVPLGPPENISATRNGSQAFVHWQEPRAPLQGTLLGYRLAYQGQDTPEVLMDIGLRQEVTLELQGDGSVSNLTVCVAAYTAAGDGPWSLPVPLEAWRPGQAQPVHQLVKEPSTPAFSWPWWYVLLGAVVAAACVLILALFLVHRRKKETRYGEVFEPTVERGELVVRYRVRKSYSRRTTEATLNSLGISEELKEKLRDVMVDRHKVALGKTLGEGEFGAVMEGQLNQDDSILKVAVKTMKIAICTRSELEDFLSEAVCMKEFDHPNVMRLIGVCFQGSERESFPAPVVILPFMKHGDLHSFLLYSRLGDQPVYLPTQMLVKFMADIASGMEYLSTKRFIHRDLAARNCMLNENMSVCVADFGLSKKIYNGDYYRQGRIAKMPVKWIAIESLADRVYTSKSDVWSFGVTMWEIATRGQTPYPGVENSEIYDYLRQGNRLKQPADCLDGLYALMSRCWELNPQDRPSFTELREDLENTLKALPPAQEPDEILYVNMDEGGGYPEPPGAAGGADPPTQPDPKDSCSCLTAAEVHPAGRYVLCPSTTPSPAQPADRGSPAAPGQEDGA

ALK tyrosine kinase receptor (Homo sapiens), sequence (Q9UM73 19-1620 limits assumed): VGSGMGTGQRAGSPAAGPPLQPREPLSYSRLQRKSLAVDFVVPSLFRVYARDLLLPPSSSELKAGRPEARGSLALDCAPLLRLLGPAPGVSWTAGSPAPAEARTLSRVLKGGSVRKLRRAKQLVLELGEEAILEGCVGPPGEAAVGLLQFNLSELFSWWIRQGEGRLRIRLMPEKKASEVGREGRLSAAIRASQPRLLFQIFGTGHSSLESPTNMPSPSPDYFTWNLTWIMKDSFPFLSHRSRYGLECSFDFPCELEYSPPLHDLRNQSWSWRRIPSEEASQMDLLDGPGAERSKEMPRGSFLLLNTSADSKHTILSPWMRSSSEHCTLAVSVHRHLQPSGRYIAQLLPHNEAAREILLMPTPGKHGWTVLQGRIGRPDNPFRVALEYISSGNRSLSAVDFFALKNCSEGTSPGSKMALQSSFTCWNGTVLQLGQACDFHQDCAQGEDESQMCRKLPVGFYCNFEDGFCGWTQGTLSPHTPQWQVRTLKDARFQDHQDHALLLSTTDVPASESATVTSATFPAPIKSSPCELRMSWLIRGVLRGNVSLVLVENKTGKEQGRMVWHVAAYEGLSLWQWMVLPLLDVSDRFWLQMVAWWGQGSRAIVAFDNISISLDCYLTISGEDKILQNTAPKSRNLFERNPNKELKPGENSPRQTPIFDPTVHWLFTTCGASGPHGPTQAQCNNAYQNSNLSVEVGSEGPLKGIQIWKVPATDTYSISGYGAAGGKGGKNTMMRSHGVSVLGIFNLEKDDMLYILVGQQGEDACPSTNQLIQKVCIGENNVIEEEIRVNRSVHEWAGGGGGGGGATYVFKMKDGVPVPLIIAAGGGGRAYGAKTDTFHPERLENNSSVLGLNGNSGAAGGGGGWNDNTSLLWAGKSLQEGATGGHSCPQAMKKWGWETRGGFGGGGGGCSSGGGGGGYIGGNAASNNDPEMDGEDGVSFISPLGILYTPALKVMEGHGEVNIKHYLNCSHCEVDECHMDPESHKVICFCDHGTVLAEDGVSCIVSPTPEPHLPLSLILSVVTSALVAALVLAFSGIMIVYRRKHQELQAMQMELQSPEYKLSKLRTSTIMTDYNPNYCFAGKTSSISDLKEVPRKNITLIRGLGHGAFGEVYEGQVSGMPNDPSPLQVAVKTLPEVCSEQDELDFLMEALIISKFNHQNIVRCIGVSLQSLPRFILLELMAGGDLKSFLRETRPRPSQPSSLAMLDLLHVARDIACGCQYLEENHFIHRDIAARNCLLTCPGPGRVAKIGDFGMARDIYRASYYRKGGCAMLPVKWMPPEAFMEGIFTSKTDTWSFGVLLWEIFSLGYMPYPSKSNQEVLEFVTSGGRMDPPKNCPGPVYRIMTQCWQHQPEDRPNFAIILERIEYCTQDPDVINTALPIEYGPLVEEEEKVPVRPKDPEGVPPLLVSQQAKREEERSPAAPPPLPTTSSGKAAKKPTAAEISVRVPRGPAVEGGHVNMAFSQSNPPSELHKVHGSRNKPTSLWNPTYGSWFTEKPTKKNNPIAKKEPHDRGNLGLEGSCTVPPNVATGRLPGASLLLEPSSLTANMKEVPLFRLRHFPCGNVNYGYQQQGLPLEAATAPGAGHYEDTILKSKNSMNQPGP
Tyrosine-protein kinase ABL2 (Homo sapiens), sequence (P42684 whole entry): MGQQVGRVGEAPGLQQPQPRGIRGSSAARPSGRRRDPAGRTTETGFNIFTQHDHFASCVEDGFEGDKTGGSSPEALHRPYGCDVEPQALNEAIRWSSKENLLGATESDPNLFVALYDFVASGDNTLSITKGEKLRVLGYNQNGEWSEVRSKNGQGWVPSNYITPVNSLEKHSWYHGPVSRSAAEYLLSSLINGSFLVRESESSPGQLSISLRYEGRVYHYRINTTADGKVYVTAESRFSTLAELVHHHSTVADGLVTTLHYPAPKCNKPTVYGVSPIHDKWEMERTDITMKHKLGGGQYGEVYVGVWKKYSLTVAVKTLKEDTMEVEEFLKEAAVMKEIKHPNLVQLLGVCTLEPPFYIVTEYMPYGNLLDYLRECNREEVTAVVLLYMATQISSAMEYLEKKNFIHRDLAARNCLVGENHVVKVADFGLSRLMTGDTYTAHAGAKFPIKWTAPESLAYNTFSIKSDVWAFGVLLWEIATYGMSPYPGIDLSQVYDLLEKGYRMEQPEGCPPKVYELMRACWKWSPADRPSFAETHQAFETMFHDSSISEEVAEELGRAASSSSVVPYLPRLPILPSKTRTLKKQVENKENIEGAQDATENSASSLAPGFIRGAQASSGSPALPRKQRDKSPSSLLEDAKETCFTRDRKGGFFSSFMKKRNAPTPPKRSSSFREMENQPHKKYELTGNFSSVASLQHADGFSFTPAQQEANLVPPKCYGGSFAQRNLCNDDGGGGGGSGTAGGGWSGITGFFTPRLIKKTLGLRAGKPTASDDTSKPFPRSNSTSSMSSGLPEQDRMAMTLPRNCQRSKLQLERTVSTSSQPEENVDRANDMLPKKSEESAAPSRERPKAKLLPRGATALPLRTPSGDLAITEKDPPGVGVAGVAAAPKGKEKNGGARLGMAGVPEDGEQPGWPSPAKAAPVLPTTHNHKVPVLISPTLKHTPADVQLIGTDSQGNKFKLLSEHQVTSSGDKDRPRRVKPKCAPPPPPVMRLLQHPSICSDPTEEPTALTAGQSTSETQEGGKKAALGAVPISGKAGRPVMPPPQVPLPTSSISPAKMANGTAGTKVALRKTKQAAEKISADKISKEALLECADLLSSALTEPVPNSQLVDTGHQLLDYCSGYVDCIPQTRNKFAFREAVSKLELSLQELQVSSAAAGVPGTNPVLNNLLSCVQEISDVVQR
Serine/threonine-protein kinase PAK 6 (Homo sapiens), sequence (Q9NQU5 whole entry, looked up): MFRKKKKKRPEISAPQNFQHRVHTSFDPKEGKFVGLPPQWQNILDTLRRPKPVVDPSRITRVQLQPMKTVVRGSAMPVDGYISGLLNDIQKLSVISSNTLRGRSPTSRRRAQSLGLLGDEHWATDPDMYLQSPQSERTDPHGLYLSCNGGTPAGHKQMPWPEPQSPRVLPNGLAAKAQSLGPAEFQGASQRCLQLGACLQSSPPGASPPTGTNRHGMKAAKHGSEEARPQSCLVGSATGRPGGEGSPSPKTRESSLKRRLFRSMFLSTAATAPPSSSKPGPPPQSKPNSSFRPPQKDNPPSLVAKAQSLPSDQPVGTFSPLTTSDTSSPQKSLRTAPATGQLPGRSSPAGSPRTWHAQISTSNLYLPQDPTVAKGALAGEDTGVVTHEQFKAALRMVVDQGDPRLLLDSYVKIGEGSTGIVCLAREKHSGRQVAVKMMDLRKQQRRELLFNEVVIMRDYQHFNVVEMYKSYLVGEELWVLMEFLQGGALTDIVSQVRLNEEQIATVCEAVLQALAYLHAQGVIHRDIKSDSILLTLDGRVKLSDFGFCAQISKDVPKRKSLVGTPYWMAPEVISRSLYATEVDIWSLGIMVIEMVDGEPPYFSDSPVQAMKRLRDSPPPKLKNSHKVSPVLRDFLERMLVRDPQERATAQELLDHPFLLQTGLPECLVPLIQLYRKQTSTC

| Structure (SMILES) | inhibition [1] | inhibition [2] | inhibition [3] | inhibition [4] | inhibition [5] | inhibition [6] | inhibition [7] | inhibition [8] | inhibition [9] | inhibition [10] | inhibition [11] | inhibition [12] | inhibition [13] | inhibition [14] | inhibition [15] | inhibition [16] | inhibition [17] | inhibition [18] | inhibition [19] | inhibition [20] |
| --- | --- | --- | --- | --- | --- | --- | --- | --- | --- | --- | --- | --- | --- | --- | --- | --- | --- | --- | --- | --- |
| CCn1c(-c2nonc2N)nc2c(C#CC(C)(C)O)ncc(OCC3CCNCC3)c21 | 69.3% | -0.11% | 4.95% | 1.89% | 4.52% | -1.14% | 5.41% | 1.06% | 3.85% | 0.9% | 4.1% | 2.44% | 5.73% | -2.19% | 2.09% | -2.65% | 0.19% | -1.08% | -2.22% | -2.5% |
| Fc1ccc(-c2ncn(C3CCNCC3)c2-c2ccnc(Oc3ccccc3)n2)cc1 | -6.64% | -0.56% | 1.05% | 2.03% | 1.85% | -0.31% | -0.15% | 1.55% | 2.19% | -0.76% | -0.9% | 1.35% | 2.58% | -2.46% | -4.75% | -2.73% | -0.15% | -2.93% | -3.16% | -4.72% |
| NS(=O)(=O)c1ccc(N/C=C2\C(=O)Nc3ccc4ncsc4c32)cc1 | -3.07% | 3.53% | 21.2% | 7.89% | 31.5% | 5.55% | 30.6% | 9.38% | 38.7% | 6.29% | 41.1% | 5.62% | 32.9% | 8.9% | 32.9% | 4.55% | 15.1% | 5.92% | 21.8% | -3.83% |
| Nc1nonc1-c1nc2cnccc2n1C1CCCCC1 | -4.16% | -1.63% | -0.67% | -1.2% | -0.69% | 1.15% | 3.69% | -2.14% | 1.64% | -1.05% | -0.01% | -0.51% | 2.63% | -0.08% | 7.12% | -2.37% | 2.16% | 1.35% | 3.74% | 4.13% |
| COc1cccc(COc2cc(-n3cnc4ccccc43)sc2C(N)=O)c1 | -1.23% | -0.78% | -0.15% | -1.23% | 3.19% | -1.62% | 2.97% | -0.55% | 3.14% | -1.92% | 0.66% | -1.91% | 2.67% | -2.41% | 0.81% | -0.33% | 2.9% | -0.24% | 0.86% | 0.14% |
| COc1cccc(-n2ncc3c(N/N=C/c4ccncc4)ncnc32)c1 | -8.53% | 77% | 93.9% | 82.9% | 94.9% | 82.3% | 94% | 87.2% | 95.7% | 42.4% | 85.2% | 84.5% | 94.9% | 69.3% | 89% | 3.94% | 7.96% | 47.8% | 82.8% | -5.41% |
| Cc1cc(-c2ccco2)cc(C)c1/C=C/c1cncc(-c2nn[nH]n2)c1 | 3.04% | 0.2% | 2.01% | 1.54% | 4.02% | 3.02% | 4.16% | 1.99% | 4.16% | 0.41% | 2.45% | 1.92% | 4.15% | 2.83% | 4.58% | 2.41% | 2.74% | 2.77% | 8.69% | 0.06% |
| CCn1c(-c2nonc2N)nc2c(C#CC(C)(C)O)nc(O[C@@H](CN)c3ccccc3)cc21 | 67.6% | -0.39% | -0.58% | -0.59% | -0.29% | 0.75% | 5.14% | -0.46% | 0.03% | 1.03% | 4.28% | -0.01% | 0.57% | 0.27% | 5.55% | 0.41% | 19.6% | 1.15% | 6.91% | 1.96% |
| CCn1c(-c2nonc2N)nc2c(C#CCN)ncc(OCCCN)c21 | 2.6% | -4.53% | -4.45% | -4.29% | -0.59% | -1.57% | 1.28% | -2.52% | 0.94% | -2.53% | 1.94% | -2.47% | -2.94% | 1.03% | 2.03% | -6.6% | -0.9% | -2.47% | -0.76% | 7.73% |
| COc1cc(C=NNc2ncnc3c2cnn3Cc2ccccc2)ccc1O | -8.83% | 32.5% | 82.7% | 52.3% | 90% | 54.1% | 89.2% | 57.7% | 92.2% | 12.6% | 61.6% | 52.2% | 90.8% | 40.6% | 71.9% | -4.96% | -2.43% | 20.3% | 49.2% | 5.07% |
| COc1cc2c(cc1Nc1nc(Nc3ccsc3C(N)=O)c3cc[nH]c3n1)N(C(=O)CN(C)C)CCC2 | 5.48% |  |  | -3.59% | -0.29% | 1.67% | 3.14% | 1.29% | 3.2% | 0.06% | 2.06% | 1.77% | 5.17% | 1.69% | 3.88% | 83.9% | 85.4% | 5.49% | 8.21% | 22.9% |
| NC(=O)c1sc(-n2cnc3cc(C(F)(F)F)ccc32)cc1OCc1ccccc1Br | 0.31% | 2.61% | 3.23% | 3.11% | 3.6% | 2.27% | 2.72% | 1.81% | 2.64% | 1.04% | 1.66% | 4.14% | 4.68% | 3.16% | 3.85% | 1.22% | 1.22% | 2.86% | 4.58% | -0.22% |
| CCn1c(-c2nonc2N)nc2c(C#CC(C)(C)O)ncc(OC[C@@H]3CCCN3)c21 | 58.4% | -0.36% | -0.79% | 1.51% | 6.5% | -0.07% | 1.33% | 1.26% | -0.4% | 0.19% | 0.65% | 0.65% | -0.13% | 1.81% | -0.45% | -0.46% | 1.45% | 1.42% | 2.28% | 0.65% |
| NS(=O)(=O)c1ccc(-c2ccc3c(NC(=O)C4CC4)n[nH]c3c2)cc1 | 9.03% | 2.79% | 7.46% | 4.05% | 17.1% | 3.23% | 16.9% | 6.44% | 8.2% | 5.41% | 15.1% | 4.41% | 8.81% | 8.32% | 14.2% | 2.73% | 3.11% | 6.43% | 7.09% | -4.27% |
